Assay results taken from the supplement of paper PMC12350171.
Where a name gives a salt, the structure may show the parent alone.

tested on: Haemophilus parainfluenzae; assay: growth AUC normalised to DMSO control (fraction of control); higher = less growth inhibition, active = hit call of the paper; details: 20 µM;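 active = AUC significantly below DMSO controls by Student t-fit with adjusted P under 0.01; inactive = not significantly reduced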
How it was run: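 After two anaerobic passages, pathogens were added at a starting OD578 of 0.01 to pre-reduced mGAM plates holding compound at 20 μM with 1% DMSO; hemin and NAD were supplemented for Haemophilus parainfluenzae. Sealed with breathable membranes, plates were read at OD578 hourly for 24 h, in three biological replicates. The trapezoidal rule, applied up to the exponential-to-stationary transition, gave the growth-curve AUC, which was normalised to DMSO controls on the same plate.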

| SMILES | growth AUC normalised to DMSO control |
| --- | --- |
| CC1(C)O[C@@H]2[C@@H](CO[C@@]3(COS(N)(=O)=O)OC(C)(C)O[C@@H]23)O1 [Topiramate] | 1.03 (inactive) |
| CC(C)(C)c1ccc(C(O)CCCN2CCC(C(O)(c3ccccc3)c3ccccc3)CC2)cc1 (stereo not drawn) [Terfenadine] | 0.88 (inactive) |
| CC(=O)O[C@H]1C[C@@]2(C)[C@@H](C[C@@H](O)[C@H]3[C@@]4(C)CC[C@@H](O)[C@@H](C)[C@@H]4CC[C@@]32C)/C1=C(\CCC=C(C)C)C(=O)O [Fusidic acid sodium salt] | 0.345 (active) |
| CC(C)NC[C@@H](O)COc1cccc2ccccc12 [(R) Propranolol hydrochloride] | 0.99 (inactive) |
| CC1=C(/C=C/C(C)=C/C=C/C(C)=C/C(=O)O)C(C)(C)CCC1 [Retinoic acid] | 0.995 (inactive) |
| C[C@@H](O)[C@H]1C(=O)N2C(C(=O)O)=C(SCCNC=N)C[C@H]12 [Imipenem] | 1.01 (inactive) |
| OC(CCN1CCCC1)(c1ccccc1)C1CCCCC1 (stereo not drawn) [Procyclidine hydrochloride] | 0.962 (inactive) |
| COC(=O)[C@@H]1[C@H]2C[C@H]3c4[nH]c5ccccc5c4CCN3C[C@@H]2CC[C@@H]1O [Yohimbine hydrochloride] | 0.971 (inactive) |
| CO[C@H]1/C=C/O[C@@]2(C)Oc3c(C)c(O)c4c(O)c(c5c(nc6cc(C)ccn65)c4c3C2=O)NC(=O)/C(C)=C\C=C\[C@H](C)[C@H](O)[C@@H](C)[C@@H](O)[C@@H](C)[C@H](OC(C)=O)[C@@H]1C [Rifaximin] | 0.026 (active) |
| CCCCOC(=O)c1ccc(O)cc1 [Butylparaben] | 0.97 (inactive) |
| O=C1NCC2(CCN(CCc3ccccc3)CC2)O1 [Fenspiride hydrochloride] | 0.967 (inactive) |
| CN1CCCN(C(c2ccccc2)c2ccc(Cl)cc2)CC1 (stereo not drawn) [Homochlorcyclizine dihydrochloride] | 0.942 (inactive) |
| CN(C)CCOC(=O)C(c1ccccc1)C1(O)CCCC1 (stereo not drawn) [Cyclopentolate hydrochloride] | 1.04 (inactive) |
| CCN(CC)C(=S)SSC(=S)N(CC)CC [Disulfiram] | 0.979 (inactive) |
| CC(=O)[C@H]1CC[C@H]2[C@@H]3CCC4=CC(=O)CC[C@]4(C)[C@H]3CC[C@]12C [Progesterone] | 1.03 (inactive) |
| CN1[C@@H]2CC[C@H]1C[C@@H](OC(c1ccccc1)c1ccccc1)C2 [Benztropine mesylate] | 1 (inactive) |
| COc1ccc2cc([C@@H](C)C(=O)O)ccc2c1 [(R) Naproxen sodium salt] | 1.1 (inactive) |
| C[C@]12C=CC(=O)C=C1CC[C@@H]1[C@@H]2[C@@H](O)C[C@@]2(C)[C@H]1CC[C@]2(O)C(=O)CO [Prednisolone] | 0.935 (inactive) |
| CC(C)(Oc1ccc(C2CC2(Cl)Cl)cc1)C(=O)O (stereo not drawn) [Ciprofibrate] | 1.01 (inactive) |
| CC(=O)[C@H]1CC[C@H]2[C@@H]3C[C@H](C)C4=CC(=O)CC[C@]4(C)[C@H]3[C@@H](O)C[C@]12C [Medrysone] | 0.955 (inactive) |
| CCCCCCC[N+](CC)(CC)CCCCc1ccc(Cl)cc1 [Clofilium tosylate] | 1.01 (inactive) |
| NCCCC[C@H](N[C@@H](CCc1ccccc1)C(=O)O)C(=O)N1CCC[C@H]1C(=O)O [Lisinopril] | 0.992 (inactive) |
| NC(=O)c1cnccn1 [Pyrazinamide] | 0.979 (inactive) |
| C#C[C@]1(O)CC[C@H]2[C@@H]3CCC4=C(CCC(=O)C4)[C@H]3CC[C@@]21C [Norethynodrel] | 0.989 (inactive) |
| CN(Cc1ccc(C(C)(C)C)cc1)Cc1cccc2ccccc12 [Butenafine hydrochloride] | 0.913 (inactive) |
| Oc1ncnc2[nH]ncc12 [Allopurinol] | 1.01 (inactive) |
| CNC(C)CCC=C(C)C (stereo not drawn) [Isometheptene mucate] | 0.97 (inactive) |
| CC(=O)OCC(=O)NCCCOc1cccc(CN2CCCCC2)c1 [Roxatidine acetate hydrochloride] | 0.971 (inactive) |
